For 103 molecules, Potency results are on record in PubChem BioAssay AID651558 (National Center for Advancing Translational Sciences (NCATS), 2012).

Screen size: about 1,200 compounds; about 480 (40%) were called active. Roughly 29% stayed inconclusive and do not appear here. Calls follow the shape of the dose curve; as a rule, active = well fitted inhibition curve with a large enough effect; inconclusive = small, poorly fitted or top-dose-only effect; inactive = no such curve, though single readings can be large or run the other way. This is one part of the list.
Potency is read from the fitted curve at half-maximal effect.

A short description of the assay: qHTS Assay to Find Inhibitors of Chronic Active B-Cell Receptor Signaling: Hit Validation in Primary Screen. Also: nearly all actives have a fitted effect of over 75% in size. The following applies: ABC-DLBCL IkB-luc/CBR ratio luminescence, 4 h; series mostly up to 46.1 µM. The method in brief:
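Concentration series (3 nM to 46 uM) tested on TMD8 cells induced with doxycycline for 4 h. Filter-corrected green (IkBa fusion) over red (unfused) luciferase signal; Data were normalised to 10 uM MG-132 and untreated cell wells.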
With `CNC(=O)[C@H]1O[C@@H](n2cnc3c(NCc4cccc(I)c4)ncnc32)[C@H](O)[C@@H]1O`, the Potency was 1.64 µM (active).

For `Cc1ccc(/C=N/NC(=O)c2n[nH]c3c2CCCC3)cc1`, the Potency is 0.206 µM (active).

With `Cc1ccc(S(=O)(=O)Nc2cccc3cccnc23)cc1`, the Potency was 8.2 µM (active).

As for `COc1ccc2c(c1)C(C)=CC(C)(C)N2S(=O)(=O)c1ccc(Br)cc1`, the Potency was 3.26 µM (active).

As for `O=[N+]([O-])c1cc(/C=N/O)ccc1Sc1ccccc1`, the Potency result is “inactive”.

Regarding `CC(=O)c1ccc2c(c1)CC(C)C(=O)N2C` (stereo not drawn), the Potency result was “inactive”.

On to `COc1cc(NC(=S)NC(=O)c2ccccc2F)ccc1NC(=O)c1ccco1`, for which the Potency entry is “inactive”.

For `Cc1cc(=O)[nH]c2ccc(S(=O)(=O)Nc3ccc(O)cc3)cc12`, the Potency entry is “inactive”.

`NC(=S)N/N=C/c1ncc(C(F)(F)F)cc1Cl`: the Potency entry is “inactive”.

For the molecule `Cc1nn(C)cc1CNC(=O)COc1ccc(Cl)cc1Cl`, the Potency entry is “inactive”.

For the molecule `COc1cc(/C=C/c2ccc3cccc(O)c3n2)c(Br)cc1O`, the Potency was 18.4 µM (active).

For `CCOc1ccc(C(=O)NC(=S)Nc2cccc(S(=O)(=O)NC3=NCCC3)c2)cc1`, the Potency is 18.4 µM (active).

Turning to `CCc1ccc(S(=O)(=O)Nc2ccc(-c3ccc4nnc(C)n4n3)cc2)s1`, the Potency was 14.6 µM (active).

Consider `Cc1ccccc1C1=NC(C(F)(F)F)(C(F)(F)F)c2c(n(C)c(=O)n(C)c2=O)N1`, for which the Potency result was “inactive”.

Turning to `Cc1ccc(C)c(NS(=O)(=O)c2ccc(-c3cnc(C4CC4)o3)cc2)c1`, the Potency is 1.03 µM (active).

Regarding `COc1ccccc1C(=O)Nc1ccccc1SC(=O)c1ccccc1OC`, the Potency is 7.31 µM (active).

For the molecule `COc1ccccc1C1CC(=O)Nc2cc3c(cc21)OCCO3` (stereo not drawn), the Potency was 16.4 µM (active).

For `COc1ccccc1NS(=O)(=O)c1cccc(C(=O)N/N=C/c2cn(-c3ccccc3)nc2-c2ccccc2)c1`, the Potency result was “inactive”.

For `Cc1cccc(NC(=S)N/N=C/C(C)c2ccccc2)c1C` (stereo not drawn), the Potency entry was “inactive”.

With `O=C(COc1ccc(-c2ccccc2)cc1)N1CCN(S(=O)(=O)Cc2ccccc2)CC1`, the Potency entry is “inactive”.

On to `O=C(N/N=C/c1ccc(O)cc1)c1[nH]c2ccc(Br)cc2c1-c1ccccc1`, for which the Potency was 1.3 µM (active).

Consider `CC1=CC(C)(C)N(S(=O)(=O)c2ccc(C)cc2)c2ccccc21`, for which the Potency was 14.6 µM (active).

`COc1c(Cl)cc(C(=O)NN)cc1Cl`: the Potency entry was “inactive”.

With `Cc1ccc(NC(=O)/C=C/c2ccco2)nc1`, the Potency is 1.16 µM (active).

In the case of `O=C(Cc1n[nH]c(=O)c2ccccc12)OCC(=O)c1ccc2c(c1)OCCO2`, the Potency was 20.6 µM (active).

For `CNC(=S)N/N=C(\C)c1cccc([N+](=O)[O-])c1`, the Potency result was “inactive”.

Consider `CCn1c(=O)c([N+](=O)[O-])c(Cl)c2ccccc21`, for which the Potency was 6.51 µM (active).

In the case of `O=C(NCC(=O)N1CCCC(C(F)(F)F)C1)c1ccc(Oc2ccccc2)cc1` (stereo not drawn), the Potency entry is “inactive”.

With `COc1ccc(NC(=O)C(=O)NCC2CCCN2S(=O)(=O)c2ccc(C)cc2)cc1` (stereo not drawn), the Potency is 0.517 µM (active).

For `CCN(CC)c1ccc(Nc2cc3n(c(=O)n2)CCc2cc(OC)c(OC)cc2-3)cc1`, the Potency entry is “inactive”.

Turning to `O=C(Oc1c(CN2CCOCC2)cc(Cl)c2cccnc12)c1ccccc1F`, the Potency result was “inactive”.

In the case of `NC(=S)N/N=C/c1ccccc1OC(=O)/C=C/c1ccccc1`, the Potency result was “inactive”.

Consider `O=C(N/N=C/c1ccccc1)c1[nH]c2ccc(Br)cc2c1-c1ccccc1`, for which the Potency is 0.517 µM (active).

In the case of `CCn1ncc(C2=NOC(C(=O)NCc3ccc(Cl)cc3)C2)c1C` (stereo not drawn), the Potency is 8.2 µM (active).

As to `NC(=O)NC[C@@H]1CC[C@@H](Cc2ccc(-c3ccccc3)cc2)O1`, the Potency result is “inactive”.

Regarding `C/C(=N\NC(N)=S)c1cc(-c2ccccc2)c(-c2ccccc2)s1`, the Potency result is “inactive”.

Consider `COc1ccc(/C=C/C(=O)Nc2ccc(-n3nncc3-c3ccc(OC)c(OC)c3)cc2)cc1OC`, for which the Potency was 2.31 µM (active).

As for `COc1cccc(C2NC(=S)NC(C)=C2C(=O)c2ccccc2)c1OC` (stereo not drawn), the Potency is 16.4 µM (active).

`CC(=O)[C@H]1CC[C@H]2[C@@H]3CCC4=CC(=O)CC[C@]4(C)[C@H]3CC[C@]12C`: the Potency result was “inactive”.

Regarding `O=C(/C=C/c1ccc(-c2ccccc2[N+](=O)[O-])o1)c1ccccc1`, the Potency result was “inactive”.

Turning to `COC(=O)COc1cccc2c(=O)n(CC(=O)NCc3ccccc3)ccc12`, the Potency is 9.2 µM (active).

As for `CCOc1ccc(OCc2ccc(C(=O)N/N=C(\C)c3ccccn3)cc2)cc1`, the Potency entry was “inactive”.

As to `C/C(=N\NC(=O)c1c([N+](=O)[O-])c(C)nn1C)c1ccc(NC(=O)C2CCCC2)cc1`, the Potency was 9.2 µM (active).

As to `CCOc1ccccc1N1CSC2=C(C#N)C(c3c(OC)ccc4ccccc34)CC(=O)N2C1` (stereo not drawn), the Potency entry is “inactive”.

Consider `CCOC(=O)C(NC(=O)N(C)C)(Nc1sc(C)c(CC)c1C#N)C(F)(F)F` (stereo not drawn), for which the Potency entry was “inactive”.

`CCOc1ccc2nc(NS(=O)(=O)Cc3ccccc3)sc2c1`: the Potency result was “inactive”.

Take `CCC1=Nc2cc(C(=O)NCCCOC)ccc2Sc2ccccc21`: the Potency was 2.06 µM (active).

As for `CC1=NN(C(N)=S)C(=O)C1N=Nc1ccccc1` (stereo not drawn), the Potency result was “inactive”.

On to `O=[N+]([O-])c1ccccc1S(=O)(=O)Nc1cccc2cccnc12`, for which the Potency was 13 µM (active).

With `NNC(=O)c1cc2cc(OC(F)(F)F)ccc2[nH]1`, the Potency entry is “inactive”.

Regarding `NCCNC(=O)Cc1cccc(NC(=O)Cc2ccc(Nc3ncnc4c3ncn4[C@@H]3O[C@H](CO)[C@@H](O)[C@H]3O)cc2)c1`, the Potency was 1.46 µM (active).

In the case of `Cc1cc(C)c(S(=O)(=O)Nc2ccc3c4c(cccc24)CC3)c(C)c1`, the Potency was 1.16 µM (active).

Take `C=CCOc1c(OC)cc(/C=N/Nc2cccc(C(=O)O)c2)c(Br)c1Br`: the Potency was 2.91 µM (active).

Take `NCCNC(=O)Cc1ccc(NC(=O)Cc2ccc(Nc3ncnc4c3ncn4[C@@H]3O[C@H](CO)[C@@H](O)[C@H]3O)cc2)cc1`: the Potency is 0.461 µM (active).

Regarding `CCOC(=O)N1CCC(NC(=O)c2ccc3c(c2)N=C(C)c2c(C)ccc(C)c2S3)CC1`, the Potency was 6.51 µM (active).

Turning to `COC(=O)C1=C(C)NC(C)=C(C(=O)OC)C1/C=C/c1ccccc1`, the Potency is 20.6 µM (active).

As to `COc1ccccc1-c1nnc(Nc2nc3c(OC)cccc3s2)o1`, the Potency was 0.366 µM (active).

As to `Oc1ccccc1N=Nc1ccccc1O`, the Potency result is “inactive”.

`CCCCNC(=S)NNC(=O)CCn1nc(C)c(Br)c1C`: the Potency entry was “inactive”.

Take `Cc1cccc(OCCN2C(=O)C(=O)c3cc(C)ccc32)c1`: the Potency is 23.1 µM (active).

For the molecule `Cc1ccc(S(=O)(=O)N2CCN(C(=O)CSc3n[nH]c(N)n3)CC2)c(C)c1`, the Potency entry was “inactive”.

In the case of `CCCC1=Nc2cc(C(=O)NCCCOCC)ccc2Sc2ccccc21`, the Potency is 1.03 µM (active).

As for `O=C(Cc1ccc(-c2ccccc2)cc1)NCc1ccccc1`, the Potency is 0.517 µM (active).

As for `COc1ccccc1-n1cnc2cc(NCc3cccs3)ccc21`, the Potency is 16.4 µM (active).

As to `Cc1ccc(COC(=O)c2cc([N+](=O)[O-])ccc2N2CCOCC2)cc1`, the Potency is 5.8 µM (active).

In the case of `COc1ccc(Nc2nc(-c3c(C)nc4ncccn34)cs2)cc1`, the Potency is 2.31 µM (active).

As for `CC1(CCc2ccc(O)cc2)NC(=O)NC1=O` (stereo not drawn), the Potency entry was “inactive”.

As for `Cc1ccc2nc(SCC(=O)Nc3cc(C(F)(F)F)ccc3N3CCOCC3)[nH]c2c1`, the Potency is 2.06 µM (active).

Turning to `O=C(CSc1cccc[n+]1[O-])c1ccccc1Br`, the Potency entry is “inactive”.

`COc1ccc([C@H]2CC(=O)C=C(c3ccc(OC)cc3OC)C2)cc1`: the Potency is 16.4 µM (active).

In the case of `Cc1ccc(C(=O)c2cc([N+](=O)[O-])ccc2N2CCCCC2)c(C)c1`, the Potency was 1.03 µM (active).

On to `COc1cc2c(cc1OC)-c1cc(Nc3ccc(N(C)C)cc3)nc(=O)n1CC2`, for which the Potency result was “inactive”.

Take `Cc1ccc(NC(=S)NNC(=S)Nc2ccc(C)cc2C)cc1`: the Potency is 1.84 µM (active).

As to `CSc1nc(N(C)NC(=O)c2cccc(C)c2)c2ccccc2n1`, the Potency is 1.3 µM (active).

For the molecule `COc1cc(C(=O)NC2CCN(Cc3nnnn3Cc3ccc(F)cc3)CC2)cc(OC)c1OC`, the Potency result is “inactive”.

Regarding `COc1cc(C(=O)N/N=C/c2cc([N+](=O)[O-])cs2)cc(OC)c1OC`, the Potency is 20.6 µM (active).

For the molecule `C/C(=N\NC(=O)c1ccc(F)cc1)c1ccccn1`, the Potency entry is “inactive”.

For `Fc1cccc2sc(Nc3nnc(-c4ccccc4)o3)nc12`, the Potency is 0.13 µM (active).

Turning to `CCN(CC)c1ccc(-c2nn3c(-c4n[nH]c5c4CCC5)nnc3s2)cc1`, the Potency was 0.651 µM (active).

Turning to `CCCCN(C(=O)CSc1nc2ccccc2n1CC)C1CCS(=O)(=O)C1` (stereo not drawn), the Potency result was “inactive”.

Take `COc1ccccc1NC(=O)N1CCC(c2nc3cc(C)c(C)cc3[nH]2)CC1`: the Potency is 5.17 µM (active).

Take `COc1ccc(-c2noc(CSc3nc(N)c(-c4ccccc4)c(=O)[nH]3)n2)cc1`: the Potency was 8.2 µM (active).

As to `CCOC(=O)c1ccc(NC(=O)Nc2ccon2)cc1`, the Potency was 2.31 µM (active).

Consider `S=c1c2c(nc3nc[nH]n13)CCC2`, for which the Potency result is “inactive”.

Take `COc1ccc(/C=C2\CCc3ccccc3C2=O)cc1O`: the Potency is 13 µM (active).

As for `CC(O)c1cccc(-c2ccc(CN3C[C@]4(CO)O[C@@H](CO)C[C@@H]4S3(=O)=O)cc2)c1` (stereo partly drawn), the Potency result is “inactive”.

As for `COc1cc(C2C(C#N)=C(N)Oc3cc4c(cc32)OCO4)cc(OC)c1OC` (stereo not drawn), the Potency is 0.461 µM (active).

With `COc1ccc(/C=N/NC(=O)c2[nH]c3ccc(Br)cc3c2-c2ccccc2)c(C(=O)O)c1OC`, the Potency result is “inactive”.

As to `CC(NC(=O)c1ccc(S(=O)(=O)NCc2ccco2)cc1)c1ccc(F)cc1` (stereo not drawn), the Potency result was “inactive”.

Consider `COc1cccc(/C=N/Nc2nc(Nc3ccccc3)nc(-n3nc(C)cc3C)n2)c1O`, for which the Potency is 0.92 µM (active).

As to `Nc1ncnc2c1ncn2C1OC(C(=O)NC2CC2)C(O)C1O` (stereo not drawn), the Potency was 0.058 µM (active).

Turning to `CCOC(=S)SCC(=O)Nc1nc(-c2ccc(Br)cc2)cs1`, the Potency was 3.66 µM (active).

`COc1ccc(OC)c(S(=O)(=O)Nc2ccc(-c3ccc4nnc(C)n4n3)cc2)c1`: the Potency result is “inactive”.

`CC[C@@H]1Cc2cc(O)ccc2C2=C1c1ccc(O)cc1C[C@H]2CC`: the Potency is 14.6 µM (active).

Turning to `CCC(=NCCc1c(C)[nH]c2ccc(C)cc12)C1=C(O)CC(c2ccccc2)CC1=O` (stereo not drawn), the Potency is 0.82 µM (active).

Take `COc1cc2c(c(OC)c1OC)-c1ccc(OC)c(=O)cc1[C@@H](NC(C)=O)CC2`: the Potency was 0.206 µM (active).

For the molecule `N#CCSc1nc(N)c(C#N)c(C2CCCCC2)c1C#N`, the Potency entry was “inactive”.

With `O=c1cc(-c2ccc(F)cc2)[nH][nH]1`, the Potency entry was “inactive”.

Turning to `COc1ccc(C2CC(=O)Oc3cc(OC)c(OC)c(OC)c32)cc1` (stereo not drawn), the Potency result was “inactive”.

`COC(=O)c1ccc(CNC(=O)Cn2cnc3c(NCc4ccccc4)ncnc32)cc1`: the Potency result is “inactive”.

In the case of `Cc1ccc(Sc2c(CO)c(-c3ccccc3)nn2C)cc1`, the Potency was 5.17 µM (active).

Turning to `COc1ccc(/C=C(\C#N)c2c[nH]c3ccccc23)cc1`, the Potency was 14.6 µM (active).

With `Cc1ccnc(NC(=O)c2cccc(S(=O)(=O)Nc3ccc(C)cc3C)c2)c1`, the Potency entry is “inactive”.
